For 21 compounds, max response, outcome and Potency results are on record in PubChem BioAssay (NCATS).

Molecules are shown by their SMILES. Results filed as inconclusive are left out. Unmarked numbers belong to inactive results. The source made the active and inactive calls. The call rests on the fitted dose curve; in most records, active means well fitted inhibition curve with a large enough effect; inconclusive means small, poorly fitted or top-dose-only effect; inactive means flat fitted curve, though single readings scatter.

Holding throughout (assay): Cytotoxic Profiling of Annotated Libraries Using Quantitative High-Throughput Screening (AID 1296008); further: nearly all actives have a fitted effect of over 60% in size
What all share (conditions): Five cell lines viability, CellTiter-Glo ATP luminescence, 48-72 h; max response: hits give low values
(In general: ATP-based viability assays read luminescence as a measure of living cells.)

For one experiment, the system named is CRL-7250. The method, boiled down:
(§1)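 Compounds were pin-transferred onto cells and incubated 48 or 72 hr at 37 degree Celsius, 95% humidity. CellTiter-Glo was added, plates sat 10 min at room temperature, then ATP-coupled luminescence was imaged as the viability read-out.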

Another experiment has as its system HEK293. The method, boiled down: as §1
The next experiment relates to KB-3-1. The method in brief:
as §1

In another experiment the test system is NIH3T3. The method in brief: as §1
On the % scale 0 is the no-effect control and ±100 the full control effect; potency means the concentration at half of the fitted maximal effect.

With `CCO[C@@H]1OC(=O)C[C@@H]1NC(=O)[C@@H]1CCCN1C(=O)[C@@H](NC(=O)c1ccc(N)c(Cl)c1)C(C)(C)C`, the max response with CRL-7250 was 1.63%; in the experiment with HEK293, 1.39%; in the experiment on KB-3-1, 2.91%; in the experiment with NIH3T3, -4.45%.
`Nc1nc2c(ncn2[C@@H]2O[C@H](CO)[C@@H](O)[C@H]2O)c(=O)[nH]1`: the max response in the experiment with CRL-7250 is -5%; in the experiment with HEK293, -9.89%; with KB-3-1, 4.1%. The compound was called inactive in the experiment on NIH3T3.
As to `CC1(C)CC[C@]2(C(=O)O[C@@H]3O[C@H](CO)[C@@H](O)[C@H](O)[C@H]3O)CC[C@]3(C)C(=CCC4[C@@]5(C)C[C@@H](O)[C@H](O)[C@](C)(C=O)C5CC[C@]43C)[C@@H]2[C@@H]1O` (some centres undefined), the result in the experiment with CRL-7250 and in the experiment with KB-3-1 was inactive. The max response is -5.81% in the experiment with HEK293 and 0.296% with NIH3T3.
Turning to `Cc1oc2ccccc2c1CNC(=O)NCc1cccs1`, the max response was 1.28% in the experiment with CRL-7250, -27.1% with HEK293, -11.8% with KB-3-1 and -4.16% in the experiment with NIH3T3.
Turning to `CCCCc1nc2cc(/C=C/C(=O)NO)ccc2n1CCN(CC)CC`, the Potency in the experiment on CRL-7250 was 5800 nM (active); in the experiment on HEK293, 1840 nM (active); with KB-3-1 it was 1460 nM (active); with NIH3T3, 5170 nM (active).
For `OC[C@H]1O[C@@H](Oc2cc(O)c3c(c2)O[C@@H](c2ccc(O)cc2)[C@H](O)C3)[C@H](O)[C@@H](O)[C@@H]1O`, the values for the max response in the experiment on CRL-7250 and with HEK293 were -1.22% and -5.13%, respectively. Further, the result with KB-3-1 and in the experiment with NIH3T3 was inactive.
In the case of `CC(C)Oc1ccc(C(=O)NC(CNC(=O)CN(C)C)Cc2ccc(-c3cn4cccc(C(C)O)c4n3)cc2)cc1Cl` (centres undefined), the max response with CRL-7250 was -25.1%; in the experiment on NIH3T3, -19.5%. In addition, the Potency in the experiment on HEK293 was 206 nM (active); in the experiment with KB-3-1, 146 nM (active).
`C[S+](CC[C@H](N)C(=O)[O-])C[C@H]1O[C@@H](n2cnc3c(N)ncnc32)[C@H](O)[C@@H]1O` (some centres undefined): the max response with CRL-7250 is -13.4%; with HEK293, 3.53%; with KB-3-1, 3.65%; with NIH3T3, -4.29%.
Taken in the same sequence, the figures for `C=C1C(O)C(O)C2(CC3C(C)=CCC4C(C)(CO)CCCC34C)OC2C1O` (centres undefined) were -2.93%, -13.5%, -3.07% and -5.46%.
For the compound `COc1ccc(CCO[C@@H]2CCCC[C@H]2N2CC[C@@H](O)C2)cc1OC`, the max response is -6.87% with CRL-7250, 2.72% with HEK293 and 4.12% in the experiment with KB-3-1. Besides, the call in the experiment with NIH3T3 was inactive.
Regarding `CCC[C@@H]1O[C@@H]2C[C@H]3[C@@H]4CCC5=CC(=O)C=C[C@]5(C)[C@H]4[C@@H](O)C[C@]3(C)[C@]2(C(=O)CO)O1`, the values for the max response in the experiment with CRL-7250, in the experiment with HEK293 and in the experiment with NIH3T3 were 0.403%, 0.791% and -20.8%, respectively. Besides, the result in the experiment on KB-3-1 was inactive.
With `CC(=O)C1=C(C)N(c2cccc(C(F)(F)F)c2)C(=O)N[C@H]1c1ccc(C#N)nc1`, the max response is 2.3% in the experiment with CRL-7250, -4.03% in the experiment with HEK293, 1.77% with KB-3-1 and -21.8% with NIH3T3.
On to `CS(=O)(=O)c1ccc([C@H](CC2CCCC2)C(=O)Nc2nccs2)cc1`, for which the max response was 1.1% in the experiment with CRL-7250, -58% in the experiment on HEK293 and -48.7% in the experiment with NIH3T3. The compound was called inactive in the experiment with KB-3-1.
For `CN(C)C/C=C/C(=O)Nc1cccc(C(=O)Nc2ccc(Nc3nccc(-c4cccnc4)n3)cc2)c1`, the Potency with CRL-7250 was 7310 nM (active); with HEK293, 5800 nM (active); in the experiment with KB-3-1, 3660 nM (active); with NIH3T3, 10300 nM (active).
Consider `C[C@@H]1O[C@@H](O[C@H]2[C@H](OC(=O)[C@]34CCC(C)(C)C[C@H]3C3=CCC5[C@@]6(C)C[C@H](O)[C@H](O[C@@H]7O[C@H](CO)[C@@H](O)[C@H](O)[C@H]7O)[C@@](C)(CO)C6[C@H](O)C[C@@]5(C)[C@]3(C)C[C@H]4O)OC[C@H](O)[C@@H]2O)[C@H](O)[C@H](O)[C@H]1O[C@@H]1OC[C@@H](O)[C@H](O[C@H]2OC[C@](O)(CO)[C@H]2O)[C@H]1O` (some centres undefined), for which the compound was classed as inactive in the experiment with CRL-7250 and in the experiment with NIH3T3. Also, the results for the max response with HEK293 and in the experiment with KB-3-1 were 3.89% and 3.95%, respectively.
With `CC1CCC2(C(=O)O)CCC3(C)C(=CCC4C5(C)CCC(OC(=O)/C=C/c6ccccc6)C(C)(C)C5CCC43C)C2C1C` (centres undefined), in the experiment on CRL-7250, the result was inactive. In addition, the max response in the experiment on HEK293 is -4.63%; in the experiment with KB-3-1, 3.54%; in the experiment with NIH3T3 it was -3.46%.
The corresponding values for `O=C(O)c1ccc(OC2OC(CO)C(O)C(O)C2O)cc1` (centres undefined) are “inactive”, -2.82%, 6.64% and 1.85%.
In the case of `COc1cc(Nc2nc3ccccc3nc2NS(=O)(=O)c2ccc(NC(=O)c3ccc(OC)c(C)c3)cc2)cc(OC)c1`, the max response in the experiment on CRL-7250 is -3.06%; in the experiment on HEK293, 1.81%. Further, the compound was classed as inactive in the experiment with KB-3-1 and in the experiment on NIH3T3.
Take `Cc1c2cc(c(C(=O)O)c1C)OC1OC(C(O)C(O)C1O)C(O)C(O)C1OC(O2)C(O)C(O)C1O` (centres undefined): the values for the max response in the experiment with CRL-7250 and with HEK293 were -20.3% and -0.813%, respectively. The outcome in the experiment on KB-3-1 and with NIH3T3 was inactive.
Consider `COc1cc(N)c(Cl)cc1C(=O)NC[C@@H]1CCN2CCC[C@@H]12`, for which the max response in the experiment with CRL-7250 was -16.7%; in the experiment with HEK293 it was -3.94%; in the experiment with KB-3-1 it was -4.24%; with NIH3T3, -6%.
With `FC(F)(F)c1ccc(Nc2nc(-c3c(C(F)(F)F)nc4ccccn34)cs2)cc1`, the Potency with CRL-7250 is 5800 nM (active); in the experiment on HEK293 it was 326 nM (active); with KB-3-1 it was 206 nM (active); in the experiment on NIH3T3, 1300 nM (active).
